Molecules are shown by their SMILES. Compounds without any hit were thinned out: in the full panel of roughly 83,000, 20% have a hit.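 Treatment: one concentration, 48 hours, 96-well format. Scoring: percent growth, with anything below 10 considered active.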 Activity calls are given as the source filed them.

The assay has as its system SK-OV-3 ovarian. Nature of the assay: NCI-60 one-dose screen, 48 h (100 = growth as untreated, 0 = no growth, -100 = all killed). As to conditions: 10 µM.
Take `Nc1nc(-c2ccccc2)cc(-c2cc3ccccc3nc2Cl)n1`: the growth is 99.2% (inactive).

Regarding `O=C(Cn1cc(CSc2nnc3oc4ccccc4n23)nn1)Nc1ccc(Br)cc1`, the growth was 53.8% (inactive).

For the compound `O=c1oc2ccc(-c3ccc(F)cc3F)cc2c(=O)n1-c1ccc(F)c(Cl)c1`, the growth was -9.67% (active).

Consider `CN1CCN(c2ccc(Nc3nc(NCCCNC(=O)c4ccc(F)cc4)c4sccc4n3)cc2)CC1`, for which the growth is 102% (inactive).

Turning to `CO[C@@H]1CSS[C@H]1Cn1nc(-c2ccc(Oc3ccccc3)cc2)c2c(N)ncnc21`, the growth is 30.2% (inactive).

On to `CC(=O)Nc1ccc(-n2cnc3cc(-c4ccc(O)cc4)ccc32)cc1C`, for which the growth is 78.8% (inactive).

With `COC(=O)CC1CC1C1Cc2c(nc(N(C)S(C)(=O)=O)nc2C(C)C)-c2ccc(F)cc21` (stereo not drawn), the growth is 106% (inactive).

Take `CC(=O)Nc1nc(-c2ccc(N3CCN(C)CC3)c(NS(=O)(=O)c3ccc(C(F)(F)F)cc3)c2)cs1`: the growth was 77% (inactive).

As for `Cc1ccc(-c2ccc(SCC(=O)Nc3ccc(Cl)c(C(F)(F)F)c3)nn2)cc1`, the growth was 46.6% (inactive).

For `c1ccc(C(=C(c2ccc(OCCN3CCCCC3)cc2)c2ccc(OCCN3CCCCC3)cc2)C2CCCC2)cc1`, the growth is -45.3% (active).

For the compound `O=C(O)CCCCCCCCCCN1C(=O)/C(=C/c2cnc(-c3ccccc3)s2)SC1=S`, the growth is 130% (inactive).

With `CCN(CC)CCOc1ccc(C(=C(C)c2ccccc2)c2ccc(OCCN(CC)CC)cc2)cc1`, the growth is 58% (inactive).

Take `Cc1ccc(C(=O)Nc2ccc(-n3c(C)nc4c(cnn4-c4ccccc4)c3=O)cc2)cc1`: the growth is 97.4% (inactive).

For the origin of these results see PubChem BioAssay (NCI).
